Data reported in PubChem BioAssay AID1719 (National Center for Advancing Translational Sciences (NCATS), 2009).
The other results are listed elsewhere or left out. Records with an inconclusive call do not appear. Activity calls are given as the source filed them.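 The calls were made as follows: active = compounds whose electron micrographs showed tau fibrils broken into shorter filaments or fragments, graded high on fibril breakup; inconclusive = micrographs gave an unclear fibril picture; inactive = the rest.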

Molecular target: Microtubule-associated protein tau (Homo sapiens) (UniProt P10636)
Assay: Transmission Electron Microscopy Assay for Inhibitors of Tau Fibrillization
Settings: recombinant tau K18 P301L (four-repeat tau fragment) fibrillization, TEM grading; stronger effect = higher value
Source text: NIH Molecular Libraries Probe Production Network [MLPCN] NIH Chemical Genomics Center [NCGC] MLPCN Grant: X01 MH083262-01 Assay Provider: Carlo Ballatore, University of Pennsylvania NCGC Assay Overview: The microtubule-associated protein tau is an abundant protein in the axons of neurons that stabilizes microtubules. With its ability to modulate microtubule dynamics, tau contributes directly or indirectly, to key structural and regulatory cellular functions. Particularly important is the influence tau exerts on axonal transport, which allows signaling molecules, trophic factors and other essential cellular constituents to travel along the axons. Under pathological conditions, tau becomes sequestered into insoluble aggregates called neurofibrillary tangles. This phenomenon is believed to have pathological consequences by promoting axonal transport deficits that ultimately lead to synaptic dysfunction and neuronal loss. The ability of compounds to block tau fibrillization was visualized using transmission electron microscopy (TEM). Samples from the tau ThT confirmation assay treated with 100 uM compound (AID 1558) were centrifuged and imaged using TEM. […]

Chain of Microtubule-associated protein tau (Homo sapiens) (P10636 561-689 P618L limits assumed): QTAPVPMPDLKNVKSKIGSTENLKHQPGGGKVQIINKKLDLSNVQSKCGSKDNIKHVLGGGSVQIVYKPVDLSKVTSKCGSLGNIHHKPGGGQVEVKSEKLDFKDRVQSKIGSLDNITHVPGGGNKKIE

**Q.** How did the fibril grade (0 = clumped fibrils, 4 = only tiny pieces) turn out when CCN(CC)c1ccc2oc(=O)c(C)nc2c1 was run?
**A.** 4 (active)
